High-throughput results from PubChem.
Shown are actives, neighbours in structure and some others; about 12% of the full set was active somewhere.
HP1b binding inh: inhibitors of HP1-beta chromodomain binding to methylated histone tails | AlphaScreen HP1-beta / biotin-H3K9me3 peptide binding | Potency, µM (top dose mostly 114 µM), without a hit: at the highest dose activity change, negative = inhibition, usual class: inhibitors | 390,000 tested, 0.56% active; also: potency is read from the fitted curve at half-maximal effect; nearly all actives have a fitted effect of over 70% in size
Target sequence (P83916 whole entry, looked up): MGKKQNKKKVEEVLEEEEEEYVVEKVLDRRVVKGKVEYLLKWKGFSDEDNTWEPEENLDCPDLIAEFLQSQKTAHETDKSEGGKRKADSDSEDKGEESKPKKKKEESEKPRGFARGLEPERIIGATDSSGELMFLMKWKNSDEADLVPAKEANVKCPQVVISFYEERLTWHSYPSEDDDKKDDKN
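Compound inhibition of the preformed complex between 50 nM HP1-beta and 50 nM biotinylated H3K9me3 peptide was read by AlphaScreen. Buffer was PBS pH 7.4 with 0.01% Tween-20. Incubations ran 30 min at room temperature, with 10 ug/mL donor/acceptor beads.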
G9a block: G9a (human) methyltransferase inhibition; Q96KQ7; G9a H3K9 monomethylation, AlphaScreen, 2 h; Potency, µM (titrated, usually from 102 µM), for the others: at the highest dose activity, negative = inhibition, usual class: inhibitors; 350,000 tested, 8.8% active; AID 504332; also: potency is read from the fitted curve at half-maximal effect; % is scaled to controls: 0 for no effect and ±100 for the full control effect; nearly all actives have a fitted effect of over 75% in size
Target sequence (Q96KQ7 913-1193 limits assumed): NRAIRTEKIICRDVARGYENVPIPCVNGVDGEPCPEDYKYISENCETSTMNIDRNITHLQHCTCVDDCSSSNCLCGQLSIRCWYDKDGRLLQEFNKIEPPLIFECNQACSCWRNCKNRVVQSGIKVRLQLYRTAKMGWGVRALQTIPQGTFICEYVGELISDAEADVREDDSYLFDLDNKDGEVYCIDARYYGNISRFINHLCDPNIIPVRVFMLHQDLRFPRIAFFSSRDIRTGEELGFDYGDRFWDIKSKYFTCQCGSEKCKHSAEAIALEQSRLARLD
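G9a (20 nM) was preincubated 15 min with compound, then reacted 2 h at room temperature with 500 nM biotin-H3K9 peptide and 20 µM SAM. Monomethyl-H3K9 detected by AlphaScreen using anti-H3K9me1 antibody.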
PLK1 PBD block: PLK1 (human) polo-box domain binding inhibition; Plk1 PBD binding of FITC phosphopeptide, fluorescence polarization; 360,000 tested, 2.8% active; AID 720504; Potency, µM, for inactives: max response, negative = inhibition, most hits filed as inhibitors; P53350; also: potency is read from the fitted curve at half-maximal effect; series mostly up to about 57 µM; % is scaled to controls: 0 for no effect and ±100 for the full control effect; nearly all actives have a fitted effect of over 65% in size
JMJD2A Tudor inh: blocks the human JMJD2A Tudor domain; O75164; 390,000 tested, 4.4% active; AID 504339; AlphaScreen JMJD2A-Tudor / H3K4me3 peptide binding; Potency, µM (highest dose often 114 µM), without a hit: top-dose activity change, negative = inhibition, usual class: inhibitors; also: potency is read from the fitted curve at half-maximal effect; % is scaled to controls: 0 for no effect and ±100 for the full control effect; nearly all actives have a fitted effect of over 50% in size
BAZ2B block: BAZ2B (human) inhibition | AlphaScreen BAZ2B-H3K14Ac peptide displacement | Q9UIF8 | Potency, µM (series often up to 114 µM), for the others: top-dose activity change, negative = inhibition, most hits filed as inhibitors | 360,000 tested, 4.4% active; also: potency is read from the fitted curve at half-maximal effect; % is scaled to controls: 0 for no effect and ±100 for the full control effect; nearly all actives have a fitted effect of over 60% in size
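Complex of BAZ2B and biotin-H3K14Ac (50 nM apiece) forms over 30 min at RT, then faces library compounds up to 110 uM for another 30 min; AlphaScreen beads added, 20 min dark incubation, luminescence read.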
PI5P4K alpha inh: blocks human PI5P4K alpha kinase activity | P48426 | PI5P4Kalpha enzyme, ADP-Glo luminescence, 60 min; active compounds read low | max response, % | 330,000 tested, 1.2% active | AID 652105; active = max response of -50% or lower; inconclusive = between -30% and -50%; inactive = -30% or higher; also: value at the top dose of about 77 µM; % is scaled to controls: 0 for no effect and ±100 for the full control effect
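Enzyme plus substrate dispensed, test compounds pinned in, then ATP (5 microM final) added. After 60 min at RT, ADP-Glo reagent 1 for 45 min and reagent 2 for 30 min preceded luminescence imaging.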
* = called active by the depositor; ? = inconclusive; nt = no result given; ! = repeats disagree; [ ] = dose if it differs, or a comment. Unless noted, calls follow the shape of the dose curve; as a rule, active = well fitted curve in the direction sought with a large enough effect; inconclusive = small, poorly fitted or top-dose-only effect, or another doubt; inactive = no such curve, though single readings can be large; an effect the other way counts as inactive or inconclusive.

SMILES	HP1b binding inh	G9a block	PLK1 PBD block	JMJD2A Tudor inh	BAZ2B block	PI5P4K alpha inh
COc1ccc(Cl)cc1/C=C1/C(=O)ON=C1C	13%	?	?	-29%	-27%	-4
CCCCNc1nc(C)c(C(C)=O)cc1C#N	0%	1%	-10%	-6%	-25%	2
O=C(Nc1nc(=O)n(C(=O)c2cccc(C(F)(F)F)c2)s1)c1ccccc1	77%	?	17µM*	-17%	?	-11
COc1cc(/C=N/NC(=O)C2COc3ccccc3O2)cc(OC)c1OC (stereo not drawn)	35%	-9%	-8%	-4%	-3%	1
COc1ccccc1Nc1nc(-c2sc(NC(=O)c3ccc([N+](=O)[O-])cc3)nc2C)cs1	nt	45µM*	nt	nt	?	nt
CC(C)Oc1ccc(Cc2cnc(=S)[nH]c2N)cc1	40%	50µM*	?	-15%	-18%	-18
N#Cc1c[nH]n2c(NC3CCCCC3)c(-c3ccccc3F)nc12	3%	-7%[59 µM]	nt	-16%	-12%	nt
CCCCNc1c(-c2cccc(-c3cc(C(C)=O)cs3)c2)nc2ccc(C)cn12	-26%	-16%[2.33 µM]	-7%	25µM*	35µM*	-11
C[C@@](N)(Cc1ccc(O)c(O)c1)C(=O)O	nt	-27%[21.5 µM]	nt	nt	nt	nt
CCc1ccc(CN(Cc2cn[nH]c2-c2ccc(OC)cc2)C(=O)Nc2ccc(C)c(F)c2)cc1	67%	-35%[59 µM]	nt	6%	14%	nt
CCCCn1cc(S(=O)(=O)c2ccc(OC)cc2)c(=O)c2cc(CC)ccc21	37%	-28%[59 µM]	nt	-16%	-2%	nt
CN(C(=O)c1cccc(NC(=O)Cc2ccc(NC(=O)C3CCN(C(=O)C4CCCCC4)CC3)cc2)c1)C1CCCC1	40%	nt	2%	-16%	nt	1
Cc1ccc(Nc2c(-c3ccc(N(C)C)cc3)nc3ccccn23)cc1	?	?	nt	7.9µM*	-20%	nt
C=C(C)CSc1nnc([C@@H]2CCCN2C(=O)OC(C)(C)C)o1	23%	-3%[59 µM]	-21%	-4%	-4%	1
CCOc1ccc2nc(NC(=O)c3cnccn3)sc2c1	28%	?	-15%	-12%	-5%	0
O=[N+]([O-])c1cc([N+](=O)[O-])c(Oc2c(F)ccc(F)c2F)cc1NN1CCCCC1	?	32µM*	-12%	?	?	-3
CSc1ccccc1NC(=O)CNCCCN1CCOCC1	-26%[57 µM]	3.5µM*	?	0.11µM*	56µM*	-20
NC(=O)c1csc(CCNC(=O)c2ccccc2)n1	nt	nt	-1%	nt	nt	3
Cc1ccc(S(=O)(=O)NN2Cc3ccccc3C2=N)cc1	35%	16µM*	-7%	-12%	nt	-1
Cc1ccc(CNC(=O)C(=O)NCC2CCCO2)cc1 (stereo not drawn)	18%	-2%[59 µM]	0%	-7%	8%	7
O=C1C(O)CCN1Cc1ccccc1 (stereo not drawn)	16%[57 µM]	nt	-5%	-8%	nt	-1
CC(C)OC(=O)C1OC1(C)c1ccccc1 (stereo not drawn)	32%	nt	-5%	7%	nt	-4
CCOC1CCCC(n2cnc3c(=S)nc[nH]c32)O1 (stereo not drawn)	?	nt	-21%	18µM*	nt	-5
Clc1ccccc1N=C1NN=C(c2cccs2)CS1	14%	89µM*	-19%	-30%	nt	5
O=C(N/N=C\c1ccc(Br)o1)C1COc2ccccc2O1 (stereo not drawn)	?	?	17µM*	40µM*	50µM*	?
SMILES	HP1b binding inh	G9a block	PLK1 PBD block	JMJD2A Tudor inh	BAZ2B block	PI5P4K alpha inh
Cc1ccccc1Cn1c(O)c(N=NC(=S)Nc2ccccc2F)c2ccccc21	?	13µM*	0%	?	?	-1
Cc1c([N+](=O)[O-])c(C(=O)N2CCCC2)nn1C	8%	28%[0.501 µM]	-2%	-13%	-7%	nt
Cc1ccc(S(=O)(=O)CCC(=O)Nc2nc(-c3ccncc3)cs2)cc1	43%	40µM*	-13%	14%	-38%	-15
O=c1[nH]cccc1-c1nc2cc(Cl)ccc2n1Cc1ccccc1	35%	71µM*	-5%	-18%	-13%	1
CCN(CC)c1ccc(/C=N/NC(=O)OC)c(O)c1	9%	?	2%	-28%	-39%	13
COc1ccc(CNc2ncnc3c2[nH]c2ccccc23)cc1	-9%	50µM*	5%	?	-22%	1
CCN(CC)C(=O)C1CCCN(Cc2cccc(Oc3ccccc3)c2)C1 (stereo not drawn)	0%	28µM*	1%	22µM*	-37%	0
COc1ccc(N2CCN(c3ncnc4c3nnn4C)CC2)cc1	25%	?	nt	-31%	-22%	nt
COc1ccc(N2CCN(c3oc(-c4ccc(OC)c(OC)c4)nc3C#N)CC2)cc1	7%	-32%[2.33 µM]	0%	-8%	?	0
Cn1c(N)c(C(=O)COC(=O)c2cc(-c3ccco3)nc3ccccc23)c(=O)n(C)c1=O	?	7.9µM*	?	56µM*	-26%	-77*
CCOC(=O)c1sc(NC(=O)CCN2CCN(C)CC2)c(C(=O)OCC)c1C	3%	23%[12.7 µM]	-2%	-27%	?	0
CCOC(=O)N1CCC(NC(=O)CSCc2nc(-c3ccc(OC)c(OC)c3)oc2C)CC1	26%	-38%	-10%	-20%	-4%	2
O=C(O)/C=C/C(=O)Nc1ccc(Cc2ccc(NC(=O)/C=C/C(=O)O)cc2)cc1	20%	45µM*	?	-10%	-29%	?
COc1ccc(CNC(=O)C2CCN(C(=O)c3ccc(-n4ccc5ccccc54)s3)CC2)cc1	6%	-3%[59 µM]	nt	-15%	-2%	nt
Cc1cc(C)nc(SCC(=O)NCc2ccco2)n1	-8%	45µM*	-10%	-24%	0%	2
COc1ccc(-c2c(C)nn3c(N4CCN(c5cc(Cl)ccc5C)CC4)cc(C)nc23)cc1OC	21%	3%[59 µM]	nt	-22%	-25%	nt
CCN1CCN(C(=O)C(C)Nc2cc(Cl)c(OC)cc2OC)CC1 (stereo not drawn)	11%	40µM*	-6%	-29%	nt	-6
O=[N+]([O-])c1ccc(/C=N\N2CCN(Cc3ccccc3Cl)CC2)cc1	nt	nt	-8%	nt	nt	9
CCN(CC(=O)Nc1ccc(NC(C)=O)cc1)C(=O)/C=C/c1cn(Cc2ccccc2)nc1-c1cccnc1	25%	14µM*	9%	-17%	2%	-4
CN(Cc1ccc(Br)cc1)CC(O)COc1cccc(Br)c1 (stereo not drawn)	?	22µM*	0%	5µM*	79µM*	30
CCc1c(C)sc(NC(=O)c2cc(-c3cccc(Cl)c3)on2)c1C#N	-11%	3.2µM*	nt	-11%	-2%	nt
